In publication PMC9911399, “Two distinct binding modes provide the RNA-binding protein RbFox with extraordinary sequence specificity” one finds binding signal data, which are given here for 25 molecules.

Numbering of substitutions follows the chain as printed; changes in the protein carry UniProt numbers. In all, about 16,000 sequences were measured (“ka relative to ugcaugu”: median about 0.0091, highest 2% from about 0.032 on). Only a selection was taken, and the highest values are over-represented in it overall.

The labels stand for the following.
T1: RBFOX1 RRM (Homo sapiens, UniProt Q9NWB1 109-208)
T1 sequence: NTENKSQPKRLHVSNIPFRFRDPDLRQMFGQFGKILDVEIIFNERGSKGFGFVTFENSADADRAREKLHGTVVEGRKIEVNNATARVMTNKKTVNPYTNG

B1: GAACCCA (DNA:RNA)
RNA: GGGAGACCGGAAUUCAGAUUGUCCGAACCCAUUAAAUCCCGUCGUAGCCACCA
DNA 1: CAATCTGAATTCCGGTCTCCC
DNA 2: TGGTGGCTACGACGGGATT
B2: UUAGAUC (DNA:RNA)
RNA: B1 RNA with G25U, A26U, C28G, C29A, C30U, A31C
DNA 1: CAATCTGAATTCCGGTCTCCC
DNA 2: TGGTGGCTACGACGGGATT
B3: GGCGUGC (DNA:RNA)
RNA: B1 RNA with A26G, A27C, C28G, C29U, C30G, A31C
DNA 1: CAATCTGAATTCCGGTCTCCC
DNA 2: TGGTGGCTACGACGGGATT
B4: CUCGUCC (DNA:RNA)
RNA: B1 RNA with G25C, A26U, A27C, C28G, C29U, A31C
DNA 1: CAATCTGAATTCCGGTCTCCC
DNA 2: TGGTGGCTACGACGGGATT
B5: CCAUCUC (DNA:RNA)
RNA: B1 RNA with G25C, A26C, C28U, C30U, A31C
DNA 1: CAATCTGAATTCCGGTCTCCC
DNA 2: TGGTGGCTACGACGGGATT
B6: GCAUUAA (DNA:RNA)
RNA: B1 RNA with A26C, C28U, C29U, C30A
DNA 1: CAATCTGAATTCCGGTCTCCC
DNA 2: TGGTGGCTACGACGGGATT
B7: GUCCGCA (DNA:RNA)
RNA: B1 RNA with A26U, A27C, C29G
DNA 1: CAATCTGAATTCCGGTCTCCC
DNA 2: TGGTGGCTACGACGGGATT
B8: CGCAUCG (DNA:RNA)
RNA: B1 RNA with G25C, A26G, A27C, C28A, C29U, A31G
DNA 1: CAATCTGAATTCCGGTCTCCC
DNA 2: TGGTGGCTACGACGGGATT
B9: GCAUCCG (DNA:RNA)
RNA: B1 RNA with A26C, C28U, A31G
DNA 1: CAATCTGAATTCCGGTCTCCC
DNA 2: TGGTGGCTACGACGGGATT
B10: GCAUGCA (DNA:RNA)
RNA: B1 RNA with A26C, C28U, C29G
DNA 1: CAATCTGAATTCCGGTCTCCC
DNA 2: TGGTGGCTACGACGGGATT
B11: GCAUCAG (DNA:RNA)
RNA: B1 RNA with A26C, C28U, C30A, A31G
DNA 1: CAATCTGAATTCCGGTCTCCC
DNA 2: TGGTGGCTACGACGGGATT
B12: UCCGAUU (DNA:RNA)
RNA: GGGAGACCGGAAUUCAGAUUGUCCUCCGAUUUUAAAUCCCGUCGUAGCCACCA
DNA 1: CAATCTGAATTCCGGTCTCCC
DNA 2: TGGTGGCTACGACGGGATT
B13: CAACCGU (DNA:RNA)
RNA: B1 RNA with G25C, C30G, A31U
DNA 1: CAATCTGAATTCCGGTCTCCC
DNA 2: TGGTGGCTACGACGGGATT
B14: UACAUGG (DNA:RNA)
RNA: B12 RNA with C26A, G28A, A29U, U30G, U31G
DNA 1: CAATCTGAATTCCGGTCTCCC
DNA 2: TGGTGGCTACGACGGGATT
B15: UUGCUAC (DNA:RNA)
RNA: B1 RNA with G25U, A26U, A27G, C29U, C30A, A31C
DNA 1: CAATCTGAATTCCGGTCTCCC
DNA 2: TGGTGGCTACGACGGGATT
B16: GAUACGC (DNA:RNA)
RNA: B1 RNA with A27U, C28A, C30G, A31C
DNA 1: CAATCTGAATTCCGGTCTCCC
DNA 2: TGGTGGCTACGACGGGATT
B17: CACCGGG (DNA:RNA)
RNA: B1 RNA with G25C, A27C, C29G, C30G, A31G
DNA 1: CAATCTGAATTCCGGTCTCCC
DNA 2: TGGTGGCTACGACGGGATT
B18: CGGGUUA (DNA:RNA)
RNA: B12 RNA with U25C, C26G, C27G, A29U, U31A
DNA 1: CAATCTGAATTCCGGTCTCCC
DNA 2: TGGTGGCTACGACGGGATT
B19: CGGGGGG (DNA:RNA)
RNA: B12 RNA with U25C, C26G, C27G, A29G, U30G, U31G
DNA 1: CAATCTGAATTCCGGTCTCCC
DNA 2: TGGTGGCTACGACGGGATT
B20: GGGUUUA (DNA:RNA)
RNA: B1 RNA with A26G, A27G, C28U, C29U, C30U
DNA 1: CAATCTGAATTCCGGTCTCCC
DNA 2: TGGTGGCTACGACGGGATT
B21: GGGGGGG (DNA:RNA)
RNA: B1 RNA with A26G, A27G, C28G, C29G, C30G, A31G
DNA 1: CAATCTGAATTCCGGTCTCCC
DNA 2: TGGTGGCTACGACGGGATT
B22: GGGGUUG (DNA:RNA)
RNA: B12 RNA with U25G, C26G, C27G, A29U, U31G
DNA 1: CAATCTGAATTCCGGTCTCCC
DNA 2: TGGTGGCTACGACGGGATT
B23: GUCGGGG (DNA:RNA)
RNA: B12 RNA with U25G, C26U, A29G, U30G, U31G
DNA 1: CAATCTGAATTCCGGTCTCCC
DNA 2: TGGTGGCTACGACGGGATT
B24: CGGGUUG (DNA:RNA)
RNA: B12 RNA with U25C, C26G, C27G, A29U, U31G
DNA 1: CAATCTGAATTCCGGTCTCCC
DNA 2: TGGTGGCTACGACGGGATT
B25: GGGGUUA (DNA:RNA)
RNA: B1 RNA with A26G, A27G, C28G, C29U, C30U
DNA 1: CAATCTGAATTCCGGTCTCCC
DNA 2: TGGTGGCTACGACGGGATT

This assay concerns the target T1, RBFOX1 RRM. Kind of assay: EMSA; HiTS-Eq, 1 nM pool, 10 min; buffer printed only for the single-RNA assays: 10 mM Tris pH 7.5, 150 mM NaCl, 3.4 mM EDTA, 0.001% NP-40, 30 C. As to conditions: tags: His6 N-terminal (pET28a); label: 5' 32P. In a few lines:
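Purified RbFox RRM, wild type or mutant, was incubated for 10 min in 50 µL with 1 nM of a 5′-radiolabelled RNA pool carrying 7 randomized nucleotides, whose flanks were annealed to DNA oligonucleotides, over a series of increasing protein concentrations. Unbound RNA was resolved on 8% native PAGE, cut out, reverse-transcribed, barcoded by PCR and sequenced on an Illumina HiSeq 2500. Relative association constants were derived from changes in read counts for each RNA species versus the control reaction and normalised to the cognate motif.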
As for B1, the binding signal is 0.00229 KA relative to UGCAUGU.

Take B2: the binding signal is 0.0111 KA relative to UGCAUGU.

As for B3, the binding signal is 0.0292 KA relative to UGCAUGU.

B4: the binding signal was 0.00629 KA relative to UGCAUGU.

Take B5: the binding signal was 0.00486 KA relative to UGCAUGU.

In the case of B6, the binding signal is 0.00489 KA relative to UGCAUGU.

For the molecule B7, the binding signal is 0.0155 KA relative to UGCAUGU.

Take B8: the binding signal is 0.017 KA relative to UGCAUGU.

For the molecule B9, the binding signal is 0.0325 KA relative to UGCAUGU.

With B10, the binding signal is 0.751 KA relative to UGCAUGU.

For the molecule B11, the binding signal was 0.0121 KA relative to UGCAUGU.

Turning to B12, the binding signal was 0.00941 KA relative to UGCAUGU.

Take B13: the binding signal was 0.00135 KA relative to UGCAUGU.

With B14, the binding signal is 0.0106 KA relative to UGCAUGU.

As to B15, the binding signal is 0.015 KA relative to UGCAUGU.

Consider B16, for which the binding signal is 0.012 KA relative to UGCAUGU.

Take B17: the binding signal was 0.00514 KA relative to UGCAUGU.

Regarding B18, the binding signal was 0.0205 KA relative to UGCAUGU.

On to B19, for which the binding signal is 0.0136 KA relative to UGCAUGU.

Turning to B20, the binding signal is 0.0165 KA relative to UGCAUGU.

For B21, the binding signal was 0.0247 KA relative to UGCAUGU.

Turning to B22, the binding signal is 0.0899 KA relative to UGCAUGU.

Regarding B23, the binding signal was 0.0181 KA relative to UGCAUGU.

For the molecule B24, the binding signal was 0.0491 KA relative to UGCAUGU.

Turning to B25, the binding signal was 0.0364 KA relative to UGCAUGU.
